# Several values for one entry are separate records, joined by “and”; a condition that tells them apart may be missing. Equal values may be shown once. Results filed as inconclusive are left out. Unmarked numbers belong to inactive results. Activity calls are given as the source filed them. The call rests on the fitted dose curve; in most records, active means well fitted inhibition curve with a large enough effect; inconclusive means small, poorly fitted or top-dose-only effect; inactive means no such curve, though single readings can be large or run the other way.
# Assay: Primary qHTS for inhibitors of nuclear receptor binding SET domain protein 2 (NSD2) in an RCH-ACV wild type WT cells (2C) (AID 1645877); further: nearly all actives have a fitted effect of over 70% in size
# Details: RCH-ACV (leukaemia line) NSD2 WT (2C) viability, CellTiter-Glo, 72 h; series mostly up to 44.9 µM; activity change, negative = cell killing: at the top concentration
# Description: Assay Provider: Jonathan D. Licht, MD
# University of Florida College of Medicine, Gainesville, FL
# Mutations in epigenetic regulators are common in relapsed pediatric acute lymphoblastic leukemia (ALL). Here, we uncovered the mechanism underlying the relapse of ALL driven by an activating mutation of the NSD2 histone methyltransferase (p.E1099K). […] Correction of this mutation restored glucocorticoid sensitivity. The transcriptional response to glucocorticoids was blocked in NSD2 mutant cells due to depressed glucocorticoid receptor (GR) levels and the failure of glucocorticoids to autoactivate GR expression. […] Pre-treatment of NSD2 p.E1099K cell lines and PDX samples with PRC2 inhibitors reversed glucocorticoid resistance in vitro and in vivo.
# High-throughput drug screening of isogenic RCH-ACV cell lines was performed at the National Center for Advancing Translational Science (NCATS), National Institutes of Health as previously described (1). Briefly, isogenic RCH-ACV NSD2 p.E1099K mutant (9B) and WT cells (2C) were plated at 500 cells/well in a 1536-well plate with a 72-hour incubation with compounds prior to addition of CellTiter-Glo to assess cell viability. NCATS libraries screened include: NPC, MIPE 5.0, Kinase and NPACT. To determine compound activity in the qHTS assay, the concentration-response data for each sample was plotted and modeled by a four-parameter logistic fit yielding IC50 and efficacy (maximal response) values. The area under the curve (AUC) of the dose-response curve ensures both efficacy (magnitude of cell killing) and potency (concentration that elicits cell killing) are accounted for in the analysis of activity.
# 1. Tobie D Lee, Olivia W Lee, Kyle R Brimacombe, Lu Chen, Rajarshi Guha, Sabrina Lusvarghi, Bethilehem G Tebase, Carleen Klumpp-Thomas, Robert W Robey, Suresh V Ambudkar, Min Shen, Michael M Gottesman, Matthew D Hall. A High-Throughput Screen of a Library of Therapeutics Identifies Cytotoxic Substrates of P-glycoprotein. Mol Pharmacol. 2019, Nov;96(5):629-640.
# On the % scale 0 is the no-effect control and ±100 the full control effect.
SMILES,Potency,"activity change, negative = cell killing",outcome
C=C(C)C(=O)O[C@H]1C[C@@](C)(O)C(=O)CC(O)/C(C)=C\[C@H]2OC(=O)C(=C)[C@H]12 (stereo not given in full),1.27 µM (active),,
CC1=CC(=O)C2(OC3OC(C)C(O)C(OC(=O)/C=C/c4ccccc4)C3O)C=COC(OC3OC(CO)C(O)C(O)C3O)C12 (stereo not given),,-12.8% [at 17.3 µM],
CC1(C)CC[C@]2(CO[C@@H]3O[C@H](CO)[C@@H](O)[C@H](O)[C@H]3O)[C@@H](O)C[C@]3(C)C(=CCC4[C@@]5(C)CC[C@H](O[C@@H]6O[C@H](CO[C@@H]7O[C@H](CO[C@@H]8OC[C@@H](O)[C@H](O)[C@H]8O)[C@@H](O)[C@H](O)[C@H]7O)[C@@H](O)[C@H](O)[C@H]6O)C(C)(C)C5CC[C@]43C)[C@@H]2C1 (stereo not given in full),,-16% [at 9.23 µM],
CC(C)[C@@H](CS(=O)(=O)C(C)C)N1C(=O)[C@@](C)(CC(=O)O)C[C@H](c2cccc(Cl)c2)[C@H]1c1ccc(Cl)cc1,515 nM (active) and 662 nM (active),,
C/C=C(\C)C(=O)OCC1OC(OC2OC(COC(=O)/C(C)=C/C)C(OC3OC(CO)C(OC(=O)/C(C)=C/C)C(OC(=O)/C(C)=C/C)C3O)C(O)C2O)C(O)C(O)C1OC1OC(CO)C(OC(=O)/C(C)=C/C)C(OC(=O)/C(C)=C/C)C1O (stereo not given),,-15.3% [at 9.23 µM],
C[C@@H]1O[C@@H](O[C@H]2[C@H](O[C@H]3CC[C@@]4(C)C(CC[C@]5(C)C4CC=C4[C@@H]6CC(C)(C)CC[C@]6(C(=O)O[C@@H]6OC[C@H](O)[C@H](O)[C@H]6O[C@@H]6O[C@@H](C)[C@H](O[C@@H]7O[C@H](CO)[C@@H](O)[C@H](O)[C@H]7O)[C@H](O)[C@H]6O)[C@H](O)C[C@]45C)C3(C)C)O[C@H](CO)[C@@H](O[C@@H]3OC[C@@H](O)[C@H](O)[C@H]3O)[C@@H]2O)[C@H](O)[C@H](O)[C@H]1O (stereo not given in full),,-15.2% [at 9.23 µM],
CCCC1(c2ccccc2)NC(=O)N(CC(=O)N(C)Cc2c(F)cccc2Cl)C1=O (stereo not given),,-39.4%,
COc1ccc(/C=C\C(=O)O)c(O[C@@H]2O[C@H](CO)[C@@H](O)[C@H](O)[C@H]2O)c1,,-3.17%,
C[C@@H]1O[C@@H](O[C@@H]2[C@@H](O)[C@H](O[C@H]3CC[C@@]4(C)C(CC[C@]5(C)C4CC=C4[C@@H]6CC(C)(C)CC[C@]6(C(=O)O[C@@H]6O[C@H](CO)[C@@H](O)[C@H](O)[C@H]6O)CC[C@]45C)C3(C)C)O[C@H](C(=O)O)[C@H]2O)[C@H](O)[C@H](O)[C@H]1O (stereo not given in full),,-14.9% [at 9.23 µM],
O=C(O)c1c(O)c(-c2ccccc2)nc2ccccc12,,2.88%,
C[C@@H]1O[C@@H](O[C@H]2[C@H](O)[C@@H](O)[C@H](OC3CCC4(C)C5CCC(C)(C(CO)OC6OC(CO)C(O)C(O)C6O)CC5=CCC4C3(C)C)O[C@@H]2CO)[C@H](O)[C@H](O)[C@H]1O (stereo not given in full),,-10.3% [at 17.3 µM],
COc1c2c(c(C)c3c1C(=O)OC3)OC1(C)CC(O)C34OC(OC)(OC3(C)C)C(O)CC4(C)C1C2 (stereo not given),,2.88% [at 17.3 µM],
Clc1cc2c(NC3CCCC3)nnc(-c3ccncc3)c2cc1Cl,inactive,,
CN(C)C/C=C/C(=O)Nc1cccc(C(=O)Nc2cccc(Nc3ncc(Cl)c(-c4c[nH]c5ccccc45)n3)c2)c1,72.8 nM (active) and 132 nM (active),,
CCCCNc1ccc(-c2ccc(CN3CCOCC3)cn2)c(NC2CCC(O)CC2)c1 (stereo not given),0.796 µM (active),,
O=C1NC(Cc2ccccc2)C(=O)N2CCCC12 (stereo not given),,-8.45%,
C[C@@H]1O[C@@H](O[C@@H]2CO[C@@H](O[C@H]3CC[C@@]4(C)C(CC[C@]5(C)C4CC=C4[C@@H]6CC(C)(C)CC[C@]6(C(=O)O[C@@H]6O[C@H](CO)[C@@H](O)[C@H](O)[C@H]6O)CC[C@]45C)[C@]3(C)CO)[C@H](O)[C@H]2O[C@@H]2O[C@H](CO)[C@@H](O)[C@H](O)[C@H]2O)[C@H](O)[C@H](O)[C@H]1O (stereo not given in full),,-18.1% [at 9.23 µM],
O=C(O)c1cc(-c2c(-c3ccccc3)nn3ccccc23)n[nH]c1=O,,,inactive
O=C(/C=C\n1cnc(-c2cc(C(F)(F)F)cc(C(F)(F)F)c2)n1)N1CC(F)(F)C1,0.833 µM (active),,
Cc1ccccc1C#Cc1ccc(CCC(=O)O)cc1,,-29.5%,

SMILES,Potency,"activity change, negative = cell killing",outcome
O=C(c1cn(Cc2cncn2Cc2ccc(Br)cc2)cc1-c1cccc2ccccc12)N1CCOCC1,1.15 µM (active),,
CC(=O)/C=C/[C@H]1[C@](C)(O)[C@@H](O)[C@H](OC(C)=O)C2C(C)(C)CCC[C@@]21C (stereo not given in full),,0.147%,
C=CC(C)(CC/C=C(\C)C(=O)OC)OC1OC(COC(=O)CC(C)(O)CC(=O)O)C(OC2OC(CO)C(O)C(O)C2O)C(O)C1O (stereo not given),,,inactive [at 17.3 µM]
O=C1CCC=CC1(O)C(=O)OCc1ccccc1O[C@@H]1O[C@H](CO)[C@@H](O)[C@H](O)[C@H]1O (stereo not given in full),5.02 µM (active),,
CNC12CC3C[C@@](C)(C1)C[C@](C)(C3)C2,,-29.2%,
Cn1nnc(-c2ccc(-c3ccc(N4C[C@H](CO)OC4=O)cc3F)cn2)n1,,-20.6%,
CC1(C(=O)O)CCCC2(C)C3CCC4CC3(CCC12)CC4=O (stereo not given),,1.71%,
C=CC(=O)Nc1cccc(Nc2nc(Nc3ccc(N4CCN(C(C)=O)CC4)cc3OC)ncc2C(F)(F)F)c1,2.9 µM (active),,
CC1CC[C@]2(C(=O)O)CC[C@]3(C(=O)O)C(=CCC4[C@@]5(C)CC[C@H](OC6OC(C)C(O)C(OC7OC(CO)C(O)C(O)C7O)C6O)C(C)(C)C5CC[C@]43C)C2C1C (stereo not given in full),,-4.31% [at 17.3 µM],
CC(=O)O[C@@](C)(C(=O)/C=C/C(C)(C)O)[C@H]1[C@H](O)C[C@@]2(C)[C@@H]3CC=C4[C@@H](C=C(O)C(=O)C4(C)C)[C@]3(C)C(=O)C[C@]12C,0.282 µM (active),,
CC1(C)CC[C@]2(C(=O)O)CC[C@]3(C)C(=CCC4[C@@]5(C)CC[C@H](O[C@@H]6O[C@H](CO)[C@@H](O)[C@H](O)[C@H]6O[C@@H]6O[C@H](CO)[C@@H](O)[C@H](O)[C@H]6O)[C@@](C)(CO)C5CC[C@]43C)[C@@H]2C1 (stereo not given in full),,,inactive [at 17.3 µM]
Cn1cc(-c2ccc3nnc(Sc4ccc5nn(C)cc5c4)n3n2)cn1,,-12.4%,
COc1ccccc1NC(=O)OCC1CCN(C(=O)OC(C)(C)C)CC1,,-27.2%,
Cc1cc(C(=O)N2Cc3cnn(C)c3Nc3ccccc32)ccc1CNC(=O)N1CCC[C@H]1C(=S)N1CCCN(C)CC1,,-16.9%,
O=C(Nc1ccc(S(=O)(=O)Nc2ccccc2Cl)c(Cl)c1)c1ccccn1,,-13.9%,
CCC(O)C(C)C1CCC(C(C)C(=O)O)O1 (stereo not given),,-16.3%,
COC(=O)c1ccccc1O[C@@H]1O[C@H](CO)[C@@H](O)[C@H](O)[C@H]1O[C@@H]1O[C@@H](C)[C@H](O)[C@@H](O)[C@H]1O,,,inactive [at 17.3 µM]
O=C(c1ccc2nccnc2c1)N1CCCCC1,,-7.43%,
Cc1[nH]nc(C(F)(F)F)c1Cc1sc2c(c1C(=O)N1C[C@](C)(O)CO1)c(=O)n(C)c(=O)n2C(C)C,inactive,,
CN(C)c1nc(NC2CCC(NC(=O)c3ccc(F)c(F)c3)CC2)nc2ccccc12 (stereo not given),6.49 µM (active),,

# Reference: PubChem BioAssay (NCATS)
